Screening results deposited in PubChem BioAssay by NMMLSC.
In the library only some 1.2% were active in any assay of this set; here they are far more common.
Avidin bead fluor: avidin bead compound fluorescence profile. 220,000 tested, 0.38% active. Avidin beads, compound fluorescence 488/530 nm, flow cytometry; stronger effect = higher value. AID 1775. fluorescence (KMESF) at 10 µM; in the data active means fluorescence above about 47
RGS16-Gao: modulates binding between human RGS16 and Galphao; O15492+P09471; bead-based flow cytometry RGS16-Galphao binding, fluorescence; actives lie on both sides; binding response (% of control), % at 10 µM; 220,000 tested, 0.38% active; AID 1441; call rule not given here;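 further: Galphao activated by GDP with aluminum fluoride before binding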
RGS7-Gao reg: regulators of human RGS7-Galphao interaction. P09471. Multiplexed bead flow cytometry, RGS7-Galphao binding; actives lie on both sides. binding response (% of control), % at 10 µM. 220,000 tested, 0.35% active. AID 1439; in the data active means binding response below about 49% or above about 150%; inconclusive means no clear call, values can overlap the other calls; inactive means in between;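 further: fluorescent Galphao held in activated GDP-AlF4 state binding bead-coupled RGS7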
Target sequence (P09471 whole entry, looked up): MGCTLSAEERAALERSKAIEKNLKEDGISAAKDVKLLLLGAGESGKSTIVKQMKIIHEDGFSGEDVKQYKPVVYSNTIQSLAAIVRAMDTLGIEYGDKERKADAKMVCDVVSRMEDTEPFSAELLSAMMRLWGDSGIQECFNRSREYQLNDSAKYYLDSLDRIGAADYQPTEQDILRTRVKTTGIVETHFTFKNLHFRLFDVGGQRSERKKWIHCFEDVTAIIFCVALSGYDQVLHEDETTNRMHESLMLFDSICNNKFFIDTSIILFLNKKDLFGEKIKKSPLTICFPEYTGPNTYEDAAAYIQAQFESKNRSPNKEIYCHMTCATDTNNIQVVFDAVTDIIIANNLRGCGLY
GSH bead fluor: compound fluoresces at 488/530 nm on GSH beads; GSH beads flow cytometry, compound fluorescence 488/530 nm; stronger effect = higher value; fluorescence (KMESF) at 10 µM; 190,000 tested, 0.25% active; in the data active means fluorescence above about 89;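 further: glutathione beads carrying GST-tagged Bcl family fusion proteins plus one bare bead set; values are compound well signal with DMSO vehicle wells as background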
RGS4-Gao reg: modulates binding of RGS4 to human Galphao; P09471; AID 1415; binding response (% of control), % at 10 µM; 220,000 tested, 0.33% active; Multiplexed bead flow cytometry; actives lie on both sides; in the data active means binding response below about 49% or above about 150%; inactive means in between;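 further: fluorescent Galphao activated with aluminum fluoride binding bead-coupled RGS4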
RGS8-Gao: regulators of human RGS8-Galphao interaction. P09471. multiplexed bead flow cytometry, RGS8-Galphao binding; actives lie on both sides. response (percent of control binding), % at 10 µM. 220,000 tested, 0.34% active. AID 1423; in the data active means response below about 60% or above about 140%; inactive means in between;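 further: Galphao activated as the GDP aluminium fluoride complex binding bead-coupled RGS8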
Numbers without * were called inactive; ? = inconclusive; . = not tested or not shown; [ ] = another dose, or the depositor's remark.

SMILES	Avidin bead fluor	RGS16-Gao	RGS7-Gao reg	GSH bead fluor	RGS4-Gao reg	RGS8-Gao
CCOC(=O)c1ccccc1NC(=O)CSc1nc2c(c(=O)n(C)c(=O)n2C)n1C	13	101	100	25	100	100
COc1cc(NC(=O)CSc2nnc(C)s2)cc(OC)c1OC	8	103	102	19	103	101
CC(C)(C)NC(=O)c1cccc(NC(=O)c2ccco2)c1	4	80	95	99*	98	90
Cc1ccsc1C(=O)OC1CCOC1=O (stereo not given)	7	97	89	271*	94	96
O=c1c2ccccc2c(C=NC2CCS(=O)(=O)C2)c(O)n1-c1ccccc1 (stereo not given)	8	93	91	27	90	94
CC(C)N(C)NC(=S)Nc1ccccc1	7	85	94	332*	93	96
Cc1cc2c(cc1C)-c1nnc(-c3ccc4ccccc4n3)n1C(C)(C)C2	18	95	94	10	93	95
CC(C)[C@H](NC(=O)c1ccccc1)C(=O)OCC(=O)N1CC2(C)CC1CC(C)(C)C2 (stereo not given in full)	8	76	99	4	98	95
CC(C)Nc1cc(C(F)(F)F)nc(-c2ccccn2)n1	332*	160	274*[activator]	33	153*[activator]	95
Cc1occc1-c1nnc(SCCCC(=O)c2ccc(F)cc2)n1C	8	93	95	259*	96	100
Cc1nn(CC(=O)NCC2CCCO2)c(=O)c2ccccc12 (stereo not given)	9	108	106	270*	104	102
O=C1c2ccccc2C(=O)N1CCc1nc2ccccc2c(=O)n1CCCn1ccnc1	8	120	104	272*	108	105
CC(Oc1ccc(Cl)cc1Cl)c1nc(-c2ccc(NC(=O)c3ccccn3)cc2)no1 (stereo not given)	7	99	104	108*	104	102
Cc1ccccc1-n1nc(C(=O)O)c(C)c(C#N)c1=O	7	120	109	255*	111	106
CC(C)=CCC(C)(C)C1OCCN1C(=O)Nc1ccccc1 (stereo not given)	8	109	103	258*	102	101
Cc1ccc(S(=O)(=O)Nc2nc(C)c(NC(=O)OCCCl)s2)cc1	62*	135	105	27	121	109
COc1ccccc1-c1cc(C(=O)NCc2ccccc2)no1	48*	100	103	15	101	100
CC(C)Sc1nc2c([nH]c3ccccc32)c(=O)n1C	57*	111	118	11	104	102
COc1ccc(C2CC(c3ccccc3)=NN2C(=S)Nc2ccccc2)cc1 (stereo not given)	25	104	109	9	104	102
O=C(COC(=O)c1cccc(S(=O)(=O)N2CCc3ccccc3C2)c1)NCc1ccco1	5	57	89	256*	83	93
Cc1ccc(CNC(=O)C(C(=O)NCc2ccc(C)o2)c2ncc(C(F)(F)F)cc2Cl)o1	10	98	100	15	101	97
CCOc1ccc2nc(SCC(=O)c3ccccc3)sc2c1	9	97	102	263*	99	100
Nc1nc(-c2ccc3c(c2)CCCC3)cs1	7	102	99	263*	101	105
O=C(N/N=C1\CCc2ccccc21)c1ccccc1Cl	2	105	98	8	99	104
CC(OC(=O)CNC(=O)C12CC3CC(CC(C3)C1)C2)C(=O)Nc1ccc(N2CCOCC2)cc1 (stereo not given)	8	112	105	54	102	104
SMILES	Avidin bead fluor	RGS16-Gao	RGS7-Gao reg	GSH bead fluor	RGS4-Gao reg	RGS8-Gao
Cc1cc(C)c2c(=O)n(CC(=O)N3CCC(N4CCCCC4)CC3)sc2n1	3	64	117	16	92	82
N#CCCSCc1ccc(C(=O)O)o1	17	101	104	25	99	100
COc1ccc(-c2ncccc2OC(=O)C23CC4CC(CC(C4)C2)C3)cc1	7	82	98	12	95	95
O=C(NCc1ccccc1)c1ccc(S(=O)(=O)N2CCCc3ccccc32)cc1	38	99	98	14	99	100
CC(C)(C)NC(=O)C(=O)NNC(=O)c1ccccc1Br	11	99	113	11	103	100
COc1ccc(N(CC(=O)Nc2ccc3c(c2)OCO3)S(=O)(=O)c2ccccc2)cc1OC	8	97	?	.	96	98
COc1ccc(S(=O)(=O)Nc2nncs2)cc1	49*	116	109	20	103	104
O=C(COc1ccccc1)Nn1c(-c2ccccc2)nc2ccccc2c1=O	6	102	99	7	99	99
COC(=O)Nc1nnc(COc2ccccc2)s1	5	101	?	.	102	100
COc1cc(-c2nc3oc4ccccc4c(=O)c3c(=O)n2Cc2ccco2)cc(OC)c1OC	49*	98	138	21	103	91
Cn1c2ccc(Cl)cc2c2nc3ccccc3nc21	5	104	108	15	107	101
CC1Oc2ccccc2N(CC(=O)NCC2CCCO2)C1=O (stereo not given)	54*	104	108	20	102	102
CC(=O)Nc1nnc(Cc2ccccc2)s1	7	108	107	264*	108	110
CCCS(=O)(=O)NCCc1cc2ccc(C)cc2[nH]c1=O	5	98	102	88*	96	99
O=C(Cn1cnc2ccccc21)OCC(=O)N1CCc2ccccc2C1	52*	122	141	11	142	119
COC(=O)CNC(=O)CN1c2cccc3cccc(c23)S1(=O)=O	28	99	95	17	100	98
Cn1c(=O)c(Oc2ccc(Cl)cc2)c(O)c2ccccc21	3	115	102	10	103	106
CCOC(=O)c1cc(-c2ccc(C)cc2)n(CCC(=O)NC(C)CC)c1C (stereo not given)	64*	102	105	19	102	100
Cc1nnc(SCC(=O)NCC2CCCO2)n1-c1ccccc1 (stereo not given)	9	100	95	273*	97	99
O=C(NCc1ccco1)C(NS(=O)(=O)c1cccc2nsnc12)c1ccccc1 (stereo not given)	52*	98	108	21	99	100
